Results filed as inconclusive are left out. Unmarked numbers belong to inactive results. Calls of active or inactive are those of the source. The call rests on the fitted dose curve; in most records, active means well fitted inhibition curve with a large enough effect; inconclusive means small, poorly fitted or top-dose-only effect; inactive means flat fitted curve, though single readings scatter.
target: Ubiquitin carboxyl-terminal hydrolase 1 (Homo sapiens) (UniProt O94782); assay: Inhibitors of USP1/UAF1: Pilot qHTS (AID 504865); conditions: purified USP1/UAF1, Ub-rhodamine cleavage fluorescence; series mostly up to 114 µM; activity change, negative = inhibition: at the top concentration; further: nearly all actives have a fitted effect of over 35% in size;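 on activity change, negative = inhibition: rhodamine fluorescence freed from ubiquitin-rhodamine substrate followed over time; top concentration of the series differs between compounds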
Outline: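 USP1/UAF1 complex (1nM) preincubated with compound 15 min at room temperature, then Ub-Rho substrate (150nM final) added. Fluorescence read kinetically at 480/540 nm, 6 reads every 60 seconds. Buffer: 50mM HEPES pH 7.8, 0.5mM EDTA, 0.1 mg/ml BSA, 1mM TCEP, 0.01% Tween-20.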
On the % scale 0 is the no-effect control and ±100 the full control effect; potency means the concentration at half of the fitted maximal effect.

Sequence of Ubiquitin carboxyl-terminal hydrolase 1 (Homo sapiens) (O94782 whole entry, looked up): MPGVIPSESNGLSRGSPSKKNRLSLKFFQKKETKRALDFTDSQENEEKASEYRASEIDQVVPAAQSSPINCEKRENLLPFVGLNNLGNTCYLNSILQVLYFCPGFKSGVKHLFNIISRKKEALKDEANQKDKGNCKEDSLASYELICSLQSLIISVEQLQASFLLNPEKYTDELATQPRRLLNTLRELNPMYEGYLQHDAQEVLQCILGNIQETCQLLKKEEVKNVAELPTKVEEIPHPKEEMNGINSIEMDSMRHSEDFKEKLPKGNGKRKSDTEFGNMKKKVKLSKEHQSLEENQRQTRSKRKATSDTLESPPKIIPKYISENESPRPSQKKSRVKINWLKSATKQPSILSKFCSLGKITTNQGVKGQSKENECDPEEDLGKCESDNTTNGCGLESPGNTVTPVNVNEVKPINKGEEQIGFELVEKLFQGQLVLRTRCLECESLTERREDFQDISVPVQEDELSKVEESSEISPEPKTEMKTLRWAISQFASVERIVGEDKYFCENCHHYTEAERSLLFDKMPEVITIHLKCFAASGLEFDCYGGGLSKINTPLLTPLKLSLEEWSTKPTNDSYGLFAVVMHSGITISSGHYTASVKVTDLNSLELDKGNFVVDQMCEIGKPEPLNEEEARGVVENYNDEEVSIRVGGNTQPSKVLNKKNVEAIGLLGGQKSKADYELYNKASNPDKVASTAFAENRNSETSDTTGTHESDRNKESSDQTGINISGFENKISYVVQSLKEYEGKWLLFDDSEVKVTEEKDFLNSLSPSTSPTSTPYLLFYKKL

Compound	activity change, negative = inhibition	Potency
CCN(CC)CC1CCCCN1CC(=O)N1c2ccccc2C(=O)Nc2cccnc21 (configuration not stated)	-5.97%	–
CCN(CC)CCOC(=O)C(c1ccccc1)c1ccccc1	-8.55%	–
Cc1cccc(C)c1NC(=O)CC12CCCN1CCC2	-1.8%	–
CN1CCCN=C1COC(=O)C(O)(c1ccccc1)C1CCCCC1 (configuration not stated)	3.18%	–
O=C(NCCCN1CCOCC1)c1ccc(Cl)cc1	2.56%	–
O=C1c2ccccc2C(=O)C1c1ccc(Br)cc1	-2.81%	–
CCOC(=O)c1cccnc1	4.65%	–
Cc1ccc(S(=O)(=O)NC(=O)NC2CCCCCCC2)cc1	-2.11%	–
CCOC(=O)[C@H](CCc1ccccc1)N[C@@H](C)C(=O)N1CCC[C@H]1C(=O)O	-0.947%	–
NC(N)=NCCN1CCCCCCC1	2.06%	–
Nc1ccncc1N	-5.47%	–
O=c1[nH]cnc2nc[nH]c12	-7.89%	–
NS(=O)(=O)c1ccc(NC(=O)CCC(=O)O)cc1	-1.94%	–
OCc1ccc(Cl)cc1Cl	-6.47%	–
CCCOC(=O)c1ccc(N)cc1	0.504%	–
CCCCCCCCCCCCCCCCC(C(=O)O)C(O)(CC(=O)O)C(=O)O (configuration not stated)	–	22.4 µM (active)
COc1ccc(C(=O)NCc2ccc(OCCN(C)C)cc2)cc1OC	-5.94%	–
CCCCCCCC(=O)OCC(O)CO (configuration not stated)	-9.17%	–
CC(CSC(=O)c1ccccc1)C(=O)N1C[C@@H](Sc2ccccc2)C[C@H]1C(=O)O (some centres not stated)	-6.37%	–
C[C@@H]1CCC[C@H](C)N1	-6.16% [at 54.9 µM]	–
O=C(O)COC(=O)Cc1ccccc1Nc1c(Cl)cccc1Cl	1.39% [at 54.9 µM]	–
O=C(O)c1ccc[n+]([O-])c1	-2.79%	–
Cc1c(Cn2ccnc2)c2ccccc2n1CCC(=O)O	-4.63%	–
CN1C(C)(C)CCCC1(C)C	–	inactive
CCCCC1(COC(=O)CCC(=O)O)C(=O)N(c2ccccc2)N(c2ccccc2)C1=O	-11.4% [at 54.9 µM]	–
O=C(NCN1CCOCC1)c1cnccn1	5.36%	–
Nc1c2c(nc3c1CCC3)CCCC2	0.458%	–

— PubChem BioAssay (NCATS)
